These results are taken from PubChem BioAssay (NCI).

Molecules are shown by their SMILES. Compounds without any hit were thinned out: in the full panel of roughly 83,000, 20% have a hit.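 How to read the values: 0–100, growth inhibition (40 = 60% inhibited); 0, no net growth; -100 to 0, cell death (-40 = 40% of starting cells died; -100 = all dead).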 A number with no mark means an inactive call. Active and inactive are the calls of the source. Rule for the calls: active = growth percent below 10; inactive = the rest.

Among the test systems are NCI-H23 lung; NCI-H226 lung; NCI-H322M lung; HOP-62 NSCLC; NCI-H460 lung; HOP-92 NSCLC; NCI-H522 lung; A549/ATCC NSCLC; 786-0 renal; COLO 205 colon; DU-145 prostate; K-562 leukemia; MALME-3M melanoma; MDA-MB-231 breast; RXF 393 renal; SF-268 CNS; SF-295 CNS; SF-539 CNS; UACC-257 melanoma; M14 melanoma.
Test in all cases: NCI-60 one-dose screen, 48 h (100 = growth as untreated, 0 = no growth, -100 = all killed)
What all share (conditions): 10 µM unless noted

For the compound `COc1ccc(-c2ccc(-c3ccc(C(=N)N)cn3)s2)cc1OC`, the growth in the assay with NCI-H23 lung was 94%; with NCI-H226 lung, 96.3%; with NCI-H322M lung it was 97.7%; in the assay with HOP-62 NSCLC, 91.4%; in the assay with NCI-H460 lung it was 99.5%; in the assay on HOP-92 NSCLC, 69.3%. The growth in the assay with NCI-H522 lung is 100%; in the assay with A549/ATCC NSCLC, 100%; in the assay with 786-0 renal, 100%; in the assay on COLO 205 colon, 103%; in the assay with DU-145 prostate, 97.5%; in the assay on K-562 leukemia, 41.8%. Also, the growth was 94.9% in the assay with MALME-3M melanoma; 89% in the assay with MDA-MB-231 breast; 121% in the assay on RXF 393 renal; 101% in the assay on SF-268 CNS; 99.1% in the assay with SF-295 CNS; 83.4% in the assay on SF-539 CNS. In addition, the growth is 114% in the assay on UACC-257 melanoma and 97.4% in the assay with M14 melanoma.

On to `O=C(NCCNc1nccc(-n2ccc3cccnc32)n1)c1ccc(C(F)(F)F)cc1`, for which the growth in the assay with NCI-H23 lung was 105%; with NCI-H226 lung, 97.7%; in the assay with NCI-H322M lung, 107%; in the assay with HOP-62 NSCLC, 99.2%; with NCI-H460 lung it was 102%; with HOP-92 NSCLC, 112%. The growth is 100% in the assay with NCI-H522 lung; 102% with A549/ATCC NSCLC; 103% in the assay on 786-0 renal; 112% in the assay on COLO 205 colon; 111% with DU-145 prostate; 99.8% with K-562 leukemia. Moreover, the growth in the assay on MALME-3M melanoma is 108%; in the assay with MDA-MB-231 breast, 97.7%; with RXF 393 renal, 110%; in the assay with SF-268 CNS, 97.8%; in the assay with SF-295 CNS, 101%; in the assay with SF-539 CNS, 107%. Moreover, the growth with UACC-257 melanoma was 108%; in the assay with M14 melanoma, 102%.

With `COc1ccc(C2CC(c3ccc(OC)cc3OC)=NN2c2ccc(S(N)(=O)=O)cc2)cc1` (stereo not given), the growth in the assay with NCI-H23 lung is 90.7%; with NCI-H226 lung, 101%; in the assay with NCI-H322M lung it was 94.4%; with HOP-62 NSCLC, 119%; in the assay on NCI-H460 lung it was 87.3%; in the assay with HOP-92 NSCLC it was 77.7%. The growth is 63.7% with NCI-H522 lung; 59% in the assay on A549/ATCC NSCLC; 99.3% in the assay with 786-0 renal; 112% in the assay on COLO 205 colon; 115% in the assay on DU-145 prostate; 58.3% in the assay on K-562 leukemia. For the same compound, the growth in the assay on MALME-3M melanoma is 123%; with MDA-MB-231 breast, 110%; in the assay on RXF 393 renal it was 82.4%; in the assay on SF-268 CNS, 161%; with SF-295 CNS, 88.5%; with SF-539 CNS it was 103%. Further, the growth with UACC-257 melanoma is 77.3%; in the assay with M14 melanoma, 96.2%.

Regarding `CCN(CC)c1ccc(/C=C2\Oc3ccc(O)c(I)c3C2=O)cc1`, the growth was 67.5% in the assay with NCI-H23 lung; 88.8% in the assay with NCI-H226 lung; 96.9% in the assay on NCI-H322M lung; 77.8% with HOP-62 NSCLC; 25.5% in the assay on NCI-H460 lung; 81.9% in the assay with HOP-92 NSCLC. In addition, the growth with NCI-H522 lung is 22.6%; with A549/ATCC NSCLC, 46%; with 786-0 renal, 73.6%; in the assay on COLO 205 colon it was 64.3%; in the assay with DU-145 prostate, 87%; with K-562 leukemia, 12.5%. Moreover, the growth in the assay on MALME-3M melanoma was 63.4%; with MDA-MB-231 breast, 65.8%; in the assay with RXF 393 renal, 63%; with SF-268 CNS, 71.4%; with SF-295 CNS, 68.9%; in the assay with SF-539 CNS it was 58.3%. Also, the growth was 80.6% in the assay with UACC-257 melanoma and 28.7% in the assay with M14 melanoma.

With `O=C(Nc1ccncc1)C(=O)c1cn(S(=O)(=O)c2ccccc2F)c2ccccc12`, the growth in the assay with NCI-H23 lung was 25.9%; with NCI-H226 lung, 56.8%; with NCI-H322M lung, 97.2%; with HOP-62 NSCLC, 38.4%; with NCI-H460 lung, 75.8%; in the assay with HOP-92 NSCLC, 24.6%. The growth with NCI-H522 lung was -24.6% (active); in the assay with A549/ATCC NSCLC, 71.8%; in the assay with 786-0 renal it was 36.9%; in the assay on COLO 205 colon it was 103%; with DU-145 prostate, 24.9%; in the assay with K-562 leukemia, 22.8%. Also, the growth in the assay on MALME-3M melanoma is 41.2%; with MDA-MB-231 breast, 39.9%; with RXF 393 renal it was 28.6%; with SF-268 CNS it was 42.2%; in the assay with SF-295 CNS, 22.5%; in the assay on SF-539 CNS it was 6.94% (active). Moreover, the figures for the growth in the assay with UACC-257 melanoma and with M14 melanoma were 63.1% and 14.8%, respectively.

With `COc1cc(C(=O)/C=C/c2c(C)n([O-])c3ccc(C(F)(F)F)cc3[n+]2=O)cc(OC)c1OC`, the growth was 98.2% in the assay on NCI-H23 lung; 81.6% in the assay with NCI-H226 lung; 118% with NCI-H322M lung; 118% with HOP-62 NSCLC; 116% in the assay with NCI-H460 lung; 87.3% in the assay with HOP-92 NSCLC. Besides, the growth in the assay with NCI-H522 lung is -82.1% (active); in the assay on A549/ATCC NSCLC, 94.1%; with 786-0 renal it was 101%; with COLO 205 colon it was 46.2%; in the assay on DU-145 prostate, 91.3%; in the assay on K-562 leukemia, 52.9%. For the same compound, the growth was 106% in the assay with MALME-3M melanoma; 99.6% in the assay on MDA-MB-231 breast; -35.4% (active) in the assay with RXF 393 renal; 96.1% in the assay on SF-268 CNS; 105% with SF-295 CNS; 96.5% in the assay on SF-539 CNS. Besides, the values for the growth with UACC-257 melanoma and with M14 melanoma were 74.2% and 88.9%, respectively.

`COc1ccc(S(=O)(=O)n2ccc(-c3ccc4c(c3)CCC(C)(C)O4)n2)cc1OC`: the growth with NCI-H23 lung was 56.1%; in the assay on NCI-H226 lung, 59%; in the assay on NCI-H322M lung, 89.5%; in the assay on HOP-62 NSCLC it was 112%; in the assay with NCI-H460 lung, 69.6%; with HOP-92 NSCLC, 58.3%. In addition, the growth in the assay on NCI-H522 lung is 65.8%; in the assay with A549/ATCC NSCLC, 67.1%; with 786-0 renal, 79.4%; in the assay with COLO 205 colon, 87.1%; in the assay on DU-145 prostate, 82.6%; with K-562 leukemia, 53%. Further, the growth was 114% in the assay with MALME-3M melanoma; 82.5% in the assay with MDA-MB-231 breast; 75.1% with RXF 393 renal; 85.3% with SF-268 CNS; 63% in the assay with SF-295 CNS; 97.1% in the assay on SF-539 CNS. Also, the growth in the assay with UACC-257 melanoma was 57.1%; with M14 melanoma it was 81.9%.

For `C=C[C@@H]1C[C@@H]2Cc3c(C)cc(C)cc3N1O2`, the growth was 95% in the assay with NCI-H23 lung; 95.5% in the assay on NCI-H226 lung; 91.9% in the assay with NCI-H322M lung; 91.2% in the assay on HOP-62 NSCLC; 99.8% in the assay with NCI-H460 lung; 45.6% with HOP-92 NSCLC. Moreover, the growth in the assay on NCI-H522 lung was 99.2%; in the assay on A549/ATCC NSCLC it was 95.1%; in the assay with 786-0 renal, 105%; with COLO 205 colon, 100%; with DU-145 prostate it was 108%; in the assay with K-562 leukemia, 89.8%. Moreover, the growth is 77% with MALME-3M melanoma; 113% in the assay on MDA-MB-231 breast; 98.3% in the assay with RXF 393 renal; 93% in the assay on SF-268 CNS; 92.1% with SF-295 CNS; 96.6% in the assay on SF-539 CNS. Further, the growth is 101% in the assay with UACC-257 melanoma and 104% in the assay on M14 melanoma.
